Assays:
Experiment in all cases: DAPPL (digital affinity profiling via proximity ligation, sequencing); 10 mM Tris-HCl pH 7.5, 50 mM NaCl, 1 mM DTT, 4% glycerol, room temperature, 30 min; GST-TFs on glutathione beads, 16-mer random dsDNA library, 0.1% formaldehyde crosslink after washing; high values mean tight binding
[1] = biological target: ETV5 (Homo sapiens, UniProt P41161 1-510); details: protein: recombinant; tags: N-terminal GST; dsDNA, one strand shown
Summary of the method: (§1)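 The binding signal reported is, for every hexamer, its read frequency for a factor over its read frequency for the tag-only sample. Reads came from pools of yeast-expressed, GST-fused human transcription factors on glutathione beads, barcoded with DNA and mixed with that sample, which were incubated with 200 nmole of a random double-stranded 16-mer DNA library in Tris/NaCl/DTT/glycerol buffer at room temperature for 30 min. After washing, the pools were crosslinked with 0.1% formaldehyde, proximity-ligated with BsaI/T4 ligase for 1 h at 37 °C, PCR-amplified and sequenced on an Illumina NextSeq500.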

[2] = biological target: HSF1 (Homo sapiens, UniProt Q00613 1-529); details: protein: recombinant; tags: N-terminal GST; chain copies: 3; dsDNA, one strand shown
Summary of the method: as §1

[3] = biological target: T1, SPIC (Homo sapiens, UniProt Q8N5J4 1-248); details: protein: recombinant; tags: N-terminal GST; dsDNA, one strand shown
T1 sequence: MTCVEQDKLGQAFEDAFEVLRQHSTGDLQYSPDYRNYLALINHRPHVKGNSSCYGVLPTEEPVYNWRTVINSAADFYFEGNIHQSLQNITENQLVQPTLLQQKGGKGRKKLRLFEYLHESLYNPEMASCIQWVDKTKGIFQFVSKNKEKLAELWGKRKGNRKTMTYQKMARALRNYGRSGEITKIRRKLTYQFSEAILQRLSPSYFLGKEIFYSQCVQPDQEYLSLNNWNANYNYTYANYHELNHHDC
Summary of the method: as §1

[4] = biological target: ELF4 (Homo sapiens, UniProt Q99607 1-663); details: protein: recombinant; tags: N-terminal GST; dsDNA, one strand shown
Summary of the method: as §1

[5] = biological target: T2, ELK4 (Homo sapiens, UniProt P28324-2 1-405); details: protein: recombinant; tags: N-terminal GST; dsDNA, one strand shown
T2 sequence: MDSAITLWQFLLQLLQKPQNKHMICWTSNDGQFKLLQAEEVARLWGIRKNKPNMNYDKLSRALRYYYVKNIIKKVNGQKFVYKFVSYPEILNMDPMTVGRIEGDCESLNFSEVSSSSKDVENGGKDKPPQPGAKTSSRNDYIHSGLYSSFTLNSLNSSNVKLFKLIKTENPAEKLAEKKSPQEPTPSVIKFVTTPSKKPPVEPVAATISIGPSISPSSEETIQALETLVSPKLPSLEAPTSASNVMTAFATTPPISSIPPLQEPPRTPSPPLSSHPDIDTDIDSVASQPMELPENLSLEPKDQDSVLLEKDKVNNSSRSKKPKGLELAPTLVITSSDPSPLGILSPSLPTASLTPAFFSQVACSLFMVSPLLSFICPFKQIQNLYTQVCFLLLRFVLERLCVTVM
Summary of the method: as §1

[6] = biological target: T3, ETV2 (Homo sapiens, UniProt O00321 1-342); details: protein: recombinant; tags: N-terminal GST; dsDNA, one strand shown
T3 sequence: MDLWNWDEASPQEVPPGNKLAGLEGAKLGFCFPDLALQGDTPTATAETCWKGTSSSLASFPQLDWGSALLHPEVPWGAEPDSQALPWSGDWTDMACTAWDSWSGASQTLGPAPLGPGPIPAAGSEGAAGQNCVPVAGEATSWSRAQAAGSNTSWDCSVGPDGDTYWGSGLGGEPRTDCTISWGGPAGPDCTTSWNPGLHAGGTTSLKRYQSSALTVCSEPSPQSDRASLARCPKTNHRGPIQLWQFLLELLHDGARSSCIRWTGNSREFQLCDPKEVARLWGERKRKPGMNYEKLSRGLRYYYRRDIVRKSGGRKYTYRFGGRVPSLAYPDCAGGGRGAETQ
Summary of the method: as §1

[7] = biological target: CRX (Homo sapiens, UniProt O43186 1-299); details: protein: recombinant; tags: N-terminal GST; dsDNA, one strand shown
Summary of the method: as §1

[8] = biological target: ETV1 (Homo sapiens, UniProt P50549 1-477); details: protein: recombinant; tags: N-terminal GST; dsDNA, one strand shown
Summary of the method: as §1

[9] = biological target: T4, ERF (Homo sapiens, UniProt P50548 1-548); details: protein: recombinant; tags: N-terminal GST; dsDNA, one strand shown
T4 sequence: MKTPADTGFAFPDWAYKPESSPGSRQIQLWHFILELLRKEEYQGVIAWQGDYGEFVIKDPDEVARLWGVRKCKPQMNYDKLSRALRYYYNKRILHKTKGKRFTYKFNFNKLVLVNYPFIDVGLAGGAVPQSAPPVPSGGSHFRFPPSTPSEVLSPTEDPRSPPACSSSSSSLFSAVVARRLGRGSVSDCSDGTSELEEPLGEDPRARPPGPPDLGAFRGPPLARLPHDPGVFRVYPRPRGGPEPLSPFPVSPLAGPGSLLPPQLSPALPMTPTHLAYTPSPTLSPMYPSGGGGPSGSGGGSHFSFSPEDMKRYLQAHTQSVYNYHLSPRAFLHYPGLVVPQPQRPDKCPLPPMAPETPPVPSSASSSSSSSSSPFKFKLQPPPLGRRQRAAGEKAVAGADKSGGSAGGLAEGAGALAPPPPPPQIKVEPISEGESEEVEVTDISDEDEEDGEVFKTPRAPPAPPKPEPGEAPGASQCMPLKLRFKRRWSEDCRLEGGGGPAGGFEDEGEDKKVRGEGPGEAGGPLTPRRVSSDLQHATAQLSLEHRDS
Summary of the method: as §1

[10] = biological target: T5, ETV3L (Homo sapiens, UniProt Q6ZN32 1-361); details: protein: recombinant; tags: N-terminal GST; dsDNA, one strand shown
T5 sequence: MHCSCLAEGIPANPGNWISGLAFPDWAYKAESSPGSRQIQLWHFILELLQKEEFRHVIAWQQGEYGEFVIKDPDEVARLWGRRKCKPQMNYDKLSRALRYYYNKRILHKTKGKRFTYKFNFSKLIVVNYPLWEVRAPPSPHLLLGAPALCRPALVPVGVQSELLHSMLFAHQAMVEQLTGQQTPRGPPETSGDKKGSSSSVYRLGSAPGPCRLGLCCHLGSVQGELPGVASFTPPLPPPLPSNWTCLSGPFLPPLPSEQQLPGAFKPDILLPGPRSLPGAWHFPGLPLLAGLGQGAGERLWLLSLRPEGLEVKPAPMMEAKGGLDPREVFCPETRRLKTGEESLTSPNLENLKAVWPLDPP
Summary of the method: as §1

[11] = biological target: T6, ETS2 (Homo sapiens, UniProt P15036 1-469); details: protein: recombinant; tags: N-terminal GST; dsDNA, one strand shown
T6 sequence: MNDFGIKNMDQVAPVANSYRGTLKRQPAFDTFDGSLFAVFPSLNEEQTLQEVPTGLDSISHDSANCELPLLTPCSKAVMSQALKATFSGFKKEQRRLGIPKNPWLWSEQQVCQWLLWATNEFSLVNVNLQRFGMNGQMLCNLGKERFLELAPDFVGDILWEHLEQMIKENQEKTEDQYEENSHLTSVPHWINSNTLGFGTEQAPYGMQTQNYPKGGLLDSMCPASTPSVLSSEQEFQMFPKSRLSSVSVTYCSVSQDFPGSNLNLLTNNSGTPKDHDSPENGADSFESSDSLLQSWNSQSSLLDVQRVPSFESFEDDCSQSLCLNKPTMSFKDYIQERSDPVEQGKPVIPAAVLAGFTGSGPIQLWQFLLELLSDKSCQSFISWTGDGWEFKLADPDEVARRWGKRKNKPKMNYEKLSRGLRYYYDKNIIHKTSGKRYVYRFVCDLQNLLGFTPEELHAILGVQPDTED
Summary of the method: as §1

[12] = biological target: T7, SPDEF (Homo sapiens, UniProt O95238 1-335); details: protein: recombinant; tags: N-terminal GST; dsDNA, one strand shown
T7 sequence: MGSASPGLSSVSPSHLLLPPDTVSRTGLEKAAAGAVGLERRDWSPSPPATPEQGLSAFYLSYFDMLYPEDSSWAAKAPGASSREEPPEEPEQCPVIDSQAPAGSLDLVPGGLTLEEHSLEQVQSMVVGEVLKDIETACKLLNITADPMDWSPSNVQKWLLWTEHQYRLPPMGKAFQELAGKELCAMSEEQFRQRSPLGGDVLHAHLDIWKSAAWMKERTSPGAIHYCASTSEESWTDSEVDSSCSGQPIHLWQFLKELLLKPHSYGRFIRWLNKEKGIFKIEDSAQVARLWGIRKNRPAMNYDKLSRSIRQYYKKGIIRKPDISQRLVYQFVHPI
Summary of the method: as §1

[13] = biological target: T8, ETV7 (Homo sapiens, UniProt Q9Y603 1-341); details: protein: recombinant; tags: N-terminal GST; dsDNA, one strand shown
T8 sequence: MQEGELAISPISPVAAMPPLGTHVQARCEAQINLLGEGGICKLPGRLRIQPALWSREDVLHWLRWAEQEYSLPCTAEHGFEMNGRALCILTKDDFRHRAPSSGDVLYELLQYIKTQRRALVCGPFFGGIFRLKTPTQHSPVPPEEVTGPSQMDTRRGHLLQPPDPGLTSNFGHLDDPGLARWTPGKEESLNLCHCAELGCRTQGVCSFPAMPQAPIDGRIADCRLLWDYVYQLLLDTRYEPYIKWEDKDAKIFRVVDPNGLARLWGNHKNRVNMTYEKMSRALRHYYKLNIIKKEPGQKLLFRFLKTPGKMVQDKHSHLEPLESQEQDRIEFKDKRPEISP
Summary of the method: as §1

[14] = biological target: T9, ELF5 (Homo sapiens, UniProt Q9UKW6-2 1-255); details: protein: recombinant; tags: N-terminal GST; dsDNA, one strand shown
T9 sequence: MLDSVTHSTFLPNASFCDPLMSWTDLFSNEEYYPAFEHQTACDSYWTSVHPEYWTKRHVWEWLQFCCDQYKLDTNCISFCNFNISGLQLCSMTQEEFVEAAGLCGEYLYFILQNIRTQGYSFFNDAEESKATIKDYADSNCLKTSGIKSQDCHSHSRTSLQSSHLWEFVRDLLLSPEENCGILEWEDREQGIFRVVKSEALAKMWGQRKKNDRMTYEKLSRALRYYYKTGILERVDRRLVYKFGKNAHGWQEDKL
Summary of the method: as §1

[15] = biological target: T10, ETV3 (Homo sapiens, UniProt P41162-2 1-143); details: protein: recombinant; tags: N-terminal GST; dsDNA, one strand shown
T10 sequence: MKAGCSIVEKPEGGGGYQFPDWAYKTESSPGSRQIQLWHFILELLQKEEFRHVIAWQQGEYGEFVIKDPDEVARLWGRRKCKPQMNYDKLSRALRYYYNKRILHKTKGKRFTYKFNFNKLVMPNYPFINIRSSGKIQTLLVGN
Summary of the method: as §1

[16] = biological target: ETV6 (Homo sapiens, UniProt P41212 1-452); details: protein: recombinant; tags: N-terminal GST; dsDNA, one strand shown
Summary of the method: as §1

[17] = biological target: T11, FEV (Homo sapiens, UniProt Q99581 1-238); details: protein: recombinant; tags: N-terminal GST; dsDNA, one strand shown
T11 sequence: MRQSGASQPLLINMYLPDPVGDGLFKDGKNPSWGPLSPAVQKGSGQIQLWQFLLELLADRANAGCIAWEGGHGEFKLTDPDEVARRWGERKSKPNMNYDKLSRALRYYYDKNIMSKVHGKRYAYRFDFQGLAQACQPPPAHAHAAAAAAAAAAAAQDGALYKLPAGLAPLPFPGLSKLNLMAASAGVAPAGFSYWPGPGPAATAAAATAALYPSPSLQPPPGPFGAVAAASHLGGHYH
Summary of the method: as §1

Chain of ETV5 (P41161 whole entry, the tested form may be a part): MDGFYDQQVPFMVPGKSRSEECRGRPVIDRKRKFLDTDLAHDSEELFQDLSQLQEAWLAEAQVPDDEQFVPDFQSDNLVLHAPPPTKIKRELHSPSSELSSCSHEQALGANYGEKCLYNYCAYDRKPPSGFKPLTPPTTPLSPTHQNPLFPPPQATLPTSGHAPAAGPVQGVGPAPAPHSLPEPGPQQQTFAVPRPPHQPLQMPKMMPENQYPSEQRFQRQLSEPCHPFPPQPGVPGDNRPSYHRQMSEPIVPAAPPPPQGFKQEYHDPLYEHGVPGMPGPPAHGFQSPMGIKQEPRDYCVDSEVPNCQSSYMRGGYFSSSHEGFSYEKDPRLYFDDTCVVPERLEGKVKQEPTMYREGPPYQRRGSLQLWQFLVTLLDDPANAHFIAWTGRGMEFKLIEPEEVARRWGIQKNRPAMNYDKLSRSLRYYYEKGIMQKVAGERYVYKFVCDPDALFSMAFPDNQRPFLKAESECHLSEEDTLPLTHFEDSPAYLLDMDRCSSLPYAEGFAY
Chain of ELF4 (Q99607 whole entry): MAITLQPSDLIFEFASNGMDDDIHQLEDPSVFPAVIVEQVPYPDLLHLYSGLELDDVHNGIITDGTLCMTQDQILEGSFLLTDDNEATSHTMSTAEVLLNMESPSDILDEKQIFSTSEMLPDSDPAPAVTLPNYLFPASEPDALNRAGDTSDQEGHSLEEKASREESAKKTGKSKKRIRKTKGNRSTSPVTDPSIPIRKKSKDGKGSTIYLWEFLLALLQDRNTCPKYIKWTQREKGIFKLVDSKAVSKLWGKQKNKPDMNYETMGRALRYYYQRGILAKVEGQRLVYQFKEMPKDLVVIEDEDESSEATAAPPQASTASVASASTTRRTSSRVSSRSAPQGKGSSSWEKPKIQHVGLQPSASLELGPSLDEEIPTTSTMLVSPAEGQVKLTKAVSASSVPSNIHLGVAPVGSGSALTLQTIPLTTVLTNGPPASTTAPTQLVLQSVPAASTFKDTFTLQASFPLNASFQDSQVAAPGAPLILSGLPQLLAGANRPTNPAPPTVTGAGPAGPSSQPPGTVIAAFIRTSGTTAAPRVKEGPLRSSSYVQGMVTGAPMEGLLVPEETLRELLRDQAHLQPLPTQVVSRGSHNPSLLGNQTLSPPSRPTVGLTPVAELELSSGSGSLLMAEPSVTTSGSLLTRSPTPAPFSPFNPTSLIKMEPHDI
Chain of HSF1 (Q00613 whole entry): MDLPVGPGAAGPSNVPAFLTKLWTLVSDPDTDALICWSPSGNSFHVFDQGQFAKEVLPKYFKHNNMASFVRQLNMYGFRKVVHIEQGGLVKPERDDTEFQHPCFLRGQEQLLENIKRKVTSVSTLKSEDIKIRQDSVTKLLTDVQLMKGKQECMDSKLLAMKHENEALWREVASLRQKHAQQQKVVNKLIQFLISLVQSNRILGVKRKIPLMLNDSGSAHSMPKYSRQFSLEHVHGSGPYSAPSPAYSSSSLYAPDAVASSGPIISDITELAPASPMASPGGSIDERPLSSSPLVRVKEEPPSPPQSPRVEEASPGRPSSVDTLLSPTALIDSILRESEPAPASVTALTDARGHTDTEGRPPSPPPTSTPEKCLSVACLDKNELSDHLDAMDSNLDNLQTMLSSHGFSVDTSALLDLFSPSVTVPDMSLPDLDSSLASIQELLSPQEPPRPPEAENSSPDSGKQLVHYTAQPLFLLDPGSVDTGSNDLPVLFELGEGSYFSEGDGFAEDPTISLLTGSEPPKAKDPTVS
Chain of ETV6 (P41212 whole entry): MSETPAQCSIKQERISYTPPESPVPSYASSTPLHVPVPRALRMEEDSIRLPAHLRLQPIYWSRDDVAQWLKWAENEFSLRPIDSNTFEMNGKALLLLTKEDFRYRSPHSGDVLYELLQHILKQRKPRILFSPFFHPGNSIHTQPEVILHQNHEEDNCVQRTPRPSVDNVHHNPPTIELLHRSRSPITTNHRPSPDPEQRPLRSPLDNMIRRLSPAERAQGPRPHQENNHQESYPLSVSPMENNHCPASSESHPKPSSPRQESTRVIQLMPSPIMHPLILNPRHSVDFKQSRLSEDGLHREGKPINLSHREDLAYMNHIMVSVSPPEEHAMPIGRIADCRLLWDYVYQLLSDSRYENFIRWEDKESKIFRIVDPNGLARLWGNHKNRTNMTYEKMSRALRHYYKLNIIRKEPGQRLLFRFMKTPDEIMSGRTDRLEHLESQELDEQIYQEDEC
Chain of CRX (O43186 whole entry): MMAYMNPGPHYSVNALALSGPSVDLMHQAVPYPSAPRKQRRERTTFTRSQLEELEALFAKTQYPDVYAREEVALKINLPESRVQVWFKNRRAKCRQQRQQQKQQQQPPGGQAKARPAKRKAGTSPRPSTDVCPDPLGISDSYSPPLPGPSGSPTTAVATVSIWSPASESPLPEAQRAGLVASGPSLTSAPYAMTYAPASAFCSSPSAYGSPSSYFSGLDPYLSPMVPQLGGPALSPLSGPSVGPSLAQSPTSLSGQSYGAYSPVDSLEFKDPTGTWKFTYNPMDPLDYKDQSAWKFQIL
Chain of ETV1 (P50549 whole entry): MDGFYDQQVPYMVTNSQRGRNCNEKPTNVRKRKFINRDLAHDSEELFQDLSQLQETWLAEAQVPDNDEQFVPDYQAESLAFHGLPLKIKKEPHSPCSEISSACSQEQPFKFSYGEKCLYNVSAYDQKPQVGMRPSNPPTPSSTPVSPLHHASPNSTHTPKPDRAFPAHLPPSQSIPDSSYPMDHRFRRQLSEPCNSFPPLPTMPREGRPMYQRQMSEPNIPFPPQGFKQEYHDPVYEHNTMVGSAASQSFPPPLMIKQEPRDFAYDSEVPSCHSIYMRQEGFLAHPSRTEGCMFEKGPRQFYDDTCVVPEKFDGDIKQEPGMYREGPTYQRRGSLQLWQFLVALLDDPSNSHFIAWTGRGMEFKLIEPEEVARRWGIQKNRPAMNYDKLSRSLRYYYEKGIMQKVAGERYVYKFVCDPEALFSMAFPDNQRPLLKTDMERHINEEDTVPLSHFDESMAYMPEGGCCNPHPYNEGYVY

Row | Sequence | binding signal [1] | binding signal [2] | binding signal [3] | binding signal [4] | binding signal [5] | binding signal [6] | binding signal [7] | binding signal [8] | binding signal [9] | binding signal [10] | binding signal [11] | binding signal [12] | binding signal [13] | binding signal [14] | binding signal [15] | binding signal [16] | binding signal [17]
1 | TTAGCG | 1 fold enrichment (6-mer frequency, TF over GST control) | 1.49 fold enrichment (6-mer frequency, TF over GST control) | 1.03 fold enrichment (6-mer frequency, TF over GST control) | 1.14 fold enrichment (6-mer frequency, TF over GST control) | 1.05 fold enrichment (6-mer frequency, TF over GST control) | 1.14 fold enrichment (6-mer frequency, TF over GST control) | 2.24 fold enrichment (6-mer frequency, TF over GST control) | 1.07 fold enrichment (6-mer frequency, TF over GST control) | 1.05 fold enrichment (6-mer frequency, TF over GST control) | 1.06 fold enrichment (6-mer frequency, TF over GST control) | 1.06 fold enrichment (6-mer frequency, TF over GST control) | 1.04 fold enrichment (6-mer frequency, TF over GST control) | 1.11 fold enrichment (6-mer frequency, TF over GST control) | 1.02 fold enrichment (6-mer frequency, TF over GST control) | 1.03 fold enrichment (6-mer frequency, TF over GST control) | 1.04 fold enrichment (6-mer frequency, TF over GST control) | –
2 | CTGTAA | 1.05 fold enrichment (6-mer frequency, TF over GST control) | 1.09 fold enrichment (6-mer frequency, TF over GST control) | 1.24 fold enrichment (6-mer frequency, TF over GST control) | 1.06 fold enrichment (6-mer frequency, TF over GST control) | 1.09 fold enrichment (6-mer frequency, TF over GST control) | 1.21 fold enrichment (6-mer frequency, TF over GST control) | 1.25 fold enrichment (6-mer frequency, TF over GST control) | 1 fold enrichment (6-mer frequency, TF over GST control) | 1.2 fold enrichment (6-mer frequency, TF over GST control) | – | 1.09 fold enrichment (6-mer frequency, TF over GST control) | – | – | 1.03 fold enrichment (6-mer frequency, TF over GST control) | 1.12 fold enrichment (6-mer frequency, TF over GST control) | 1.03 fold enrichment (6-mer frequency, TF over GST control) | –
3 | TTGGCT | 1.05 fold enrichment (6-mer frequency, TF over GST control) | 1.03 fold enrichment (6-mer frequency, TF over GST control) | 1.02 fold enrichment (6-mer frequency, TF over GST control) | 1.08 fold enrichment (6-mer frequency, TF over GST control) | 1.21 fold enrichment (6-mer frequency, TF over GST control) | 1.07 fold enrichment (6-mer frequency, TF over GST control) | 1.33 fold enrichment (6-mer frequency, TF over GST control) | 1.02 fold enrichment (6-mer frequency, TF over GST control) | 1.18 fold enrichment (6-mer frequency, TF over GST control) | 1.13 fold enrichment (6-mer frequency, TF over GST control) | – | 1.11 fold enrichment (6-mer frequency, TF over GST control) | 1.07 fold enrichment (6-mer frequency, TF over GST control) | – | 1.06 fold enrichment (6-mer frequency, TF over GST control) | 1.13 fold enrichment (6-mer frequency, TF over GST control) | 1.17 fold enrichment (6-mer frequency, TF over GST control)
